Records with an inconclusive call do not appear. A call without a number means that no potency is given here. Active and inactive are the calls of the source. Calls follow the shape of the dose curve; as a rule, active = well fitted inhibition curve with a large enough effect; inconclusive = small, poorly fitted or top-dose-only effect; inactive = flat fitted curve, though single readings scatter.

Calcium and integrin-binding protein 1 (Homo sapiens), sequence (Q99828 whole entry, looked up): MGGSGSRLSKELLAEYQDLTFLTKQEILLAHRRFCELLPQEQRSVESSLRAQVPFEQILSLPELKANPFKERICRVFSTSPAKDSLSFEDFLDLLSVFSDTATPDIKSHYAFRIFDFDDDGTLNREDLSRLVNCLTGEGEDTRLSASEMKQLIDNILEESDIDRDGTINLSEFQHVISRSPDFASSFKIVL

The target in the assay is Calcium and integrin-binding protein 1 (Homo sapiens) (UniProt Q99828). Briefly: Primary qHTS for Identification of Calcium Integrin Binding Protein 1 (CIB1) Competitor (AID 1508620). Also: top concentration of the series differs between compounds. The settings on record: CIB1-GST / FITC-alphaIIb peptide fluorescence polarization; series mostly up to 114 µM. In a few lines:
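Fluorescence polarization competition: GST-tagged CIB1 (1 uM final) preincubated with compound 15 min at room temperature, then FITC-labelled alphaIIb peptide (100 nM final) added. After 15 min at room temperature, polarization read at Ex 480/Em 540.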
In the case of `CC(=O)Nc1sc2c(c1-c1nc3ccccc3s1)CCS(=O)(=O)C2`, the Potency result was “inactive”.

With `NC(=O)C1CCN(c2nccc(-c3ccc4c(c3)OCCO4)n2)CC1`, the Potency result was “inactive”.

As to `CC(=O)NCc1cc(Cl)c2cccnc2c1O`, the Potency entry is “inactive”.

`Cc1c(C(=O)OCc2ccco2)[nH]c2c1C(=O)CC(c1ccco1)C2` (stereo not given): the Potency result was “inactive”.

For the molecule `Cc1ccc(S(=O)(=O)N(C)c2cccc3cccnc23)cc1`, the Potency result was “inactive”.

For `COc1cccc(NC(=S)N2CCN(c3cc(C(F)(F)F)cc(C(F)(F)F)c3)CC2)n1`, the Potency entry is “inactive”.

As for `COc1cccc(C)c1NC(=O)C(OC(=O)CNC(=O)c1ccccc1)c1ccccc1` (stereo not given), the Potency entry is “inactive”.

Turning to `O=C1CCc2cc(S(=O)(=O)Nc3cccc(C(F)(F)F)c3)ccc2N1`, the Potency result was “inactive”.

For `CN(c1cccc2cccnc12)S(=O)(=O)c1ccccc1`, the Potency result was “inactive”.

As to `Cc1ccc(NS(=O)(=O)c2cc3c(cc2Cl)NC(=O)CO3)cc1C`, the Potency entry is “inactive”.

For the molecule `Cc1cc(C)n2ncc(C(=O)Nc3ccccc3C)c2n1`, the Potency entry is “inactive”.

Turning to `COc1cc2nc(Nc3ccccc3)nc(NC3CC3)c2cc1OC`, the Potency result is “inactive”.

Consider `O=C1c2ccccc2C(=O)N1c1ccccc1O`, for which the Potency result is “inactive”.

`FC(F)(F)c1cccc(N2CCN(C(=S)Nc3ccncc3)CC2)c1`: the Potency entry is “inactive”.

In the case of `Cc1ccc(NC(=O)CN2C(=O)N/C(=C\c3cccn3-c3ccc(P(=O)(O)O)cc3)C2=O)cc1`, the Potency result was “inactive”.

`Cc1ccc(N[S+](=O)([O-])c2cc3c(cc2Cl)CCC(=O)N3)cc1Br`: the Potency entry was “inactive”.

As to `Cc1ccc(NC(=O)c2ccc3c(c2)CCC(=O)N3)cc1C`, the Potency result was “inactive”.

As to `Fc1cccc(Nc2nc(-c3ccncc3)nc3ccccc23)c1`, the Potency result is “inactive”.

Turning to `O=C(CSc1nnc(-c2cccc(S(=O)(=O)N3CCCC3)c2)n1-c1ccccc1)Nc1ccc(Cl)cc1`, the Potency entry was “inactive”.

As for `Cc1ccsc1CN(C)c1ncnc2ccc(-c3oc(-c4ccccc4)nc3C)cc12`, the Potency result is “inactive”.

For `O=C(c1ccc2c(c1)ncn2-c1cccc(C(F)(F)F)c1)N1CCCCC1`, the Potency result is “inactive”.

On to `FC(F)(F)c1ccccc1-c1nc2c(c(NCc3ccc(-c4cccnc4)cc3)n1)CCC2`, for which the Potency result is “inactive”.

In the case of `CC(=O)c1ccc(-c2csc(N3CCC(C(N)=O)CC3)n2)cc1`, the Potency entry was “inactive”.

Take `O=C1Nc2ccccc2/C1=C\c1cc(Br)c(O)c(Br)c1`: the Potency entry is “inactive”.

On to `Cc1ccc(OCCn2c(CCNC(=O)c3cccc(Br)c3)nc3ccccc32)cc1`, for which the Potency entry is “inactive”.

Turning to `CC1=C(C(=O)Nc2ccccc2C)C(c2ccccc2Br)N=C(Nc2nc3ccccc3o2)N1` (stereo not given), the Potency entry is “inactive”.

For the molecule `Oc1cc(NCc2ccccc2)cc2cccnc12`, the Potency result was “inactive”.

Consider `Cc1cn([C@H]2C[C@H](N[S+](=O)([O-])Cc3ccc([N+](=O)[O-])cc3)[C@@H](CO)O2)c(=O)[nH]c1=O`, for which the Potency entry is “inactive”.

Consider `Cc1cc(NS(=O)(=O)c2ccc(NC(=O)Cc3ccc(Cl)cc3Cl)cc2)no1`, for which the Potency entry is “inactive”.

For the molecule `COc1ccc(CN2C(=O)c3ccccc3NC2c2ccc(OC)c(COc3ccc(NC(C)=O)cc3)c2)cc1` (stereo not given), the Potency result was “inactive”.

For the molecule `O=C(NCCc1nc2ccccc2n1CCOc1ccccc1[N+](=O)[O-])C1CCCCC1`, the Potency result is “inactive”.

On to `CCOC(=O)C1CCN(C(=O)C(C)(C)NC(=O)Nc2ccc3c(c2)CCC3)CC1`, for which the Potency entry is “inactive”.

Take `Cc1ccccc1CSc1nc2ncc(Br)cc2[nH]1`: the Potency result was “inactive”.

As for `O=S(=O)(c1ccc2c(c1)OCCO2)N1CCN(S(=O)(=O)c2ccc3c(c2)OCCO3)CC1`, the Potency result was “inactive”.

Turning to `Nc1ncc(-c2cccc(-c3nn4c(=O)cc(N5CCNCC5)nc4s3)c2)cn1`, the Potency result is “inactive”.

`Cc1cc(C)n2ncc(C(=O)N3CCCC3)c2n1`: the Potency result is “inactive”.

With `c1nc(NCc2ccc3c(c2)OCO3)c2cc(-c3ccc4c(c3)OCCO4)ccc2n1`, the Potency result was “inactive”.

In the case of `O=S(=O)(c1cccc(-c2n[nH]c(=S)n2-c2ccccc2)c1)N1CCCC1`, the Potency entry is “inactive”.

On to `Cc1noc(C)c1-c1ccc2ncnc(NCc3cccc(-c4ccccc4)c3)c2c1`, for which the Potency result is “inactive”.

With `NCCCNc1ncnc2ccc(-c3ccc4c(c3)OCO4)cc12`, the Potency entry is “inactive”.

These data come from PubChem BioAssay (NCATS).
